RE007 growth inh: qHTS Assay for Inhibitors of the HIV-1 protein Vpr; S. pombe RE007 Vpr strain, BacTiter-Glo ATP luminescence, 24 h; Potency, µM (highest dose often 92.2 µM), inactives show at the highest dose activity change, negative = less growth, hits mostly inhibitors; hit rate 0.21% among 360,000; AID 651644, 2012; active = well fitted falling curve with a large enough effect; inconclusive = small, poorly fitted or top-dose-only effect; inactive = no such curve, though single readings can be large or run the other way; note: potency is the fitted concentration of half-maximal effect; % is set by controls: 0 for no effect and ±100 for the full control effect; nearly all actives have a fitted effect of over 50% in size
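Fission yeast strain RE007, carrying one chromosomally integrated HIV-1 vpr copy, was seeded at OD 0.01 in PMG+AL medium with 23 nL pinned compound. After 24 h at 30 °C and 99% humidity, viability was read by BacTiter-Glo luminescence.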
Cycloheximide cs: Cycloheximide Counterscreen for Small Molecule Inhibitors of Shiga Toxin. cell reporter, cycloheximide protein synthesis inhibition counterscreen. max response, %. hit rate 12% among 300,000. AID 2314, 2010; in the data active = max response mostly above about 13%, no sharp cut-off; inactive = mostly below about 14%; note: read at 38.3 µM for the half of the compounds with a filed dose; 0% is about no effect
LmPK inh: qHTS Assay for Inhibitors of Leishmania Mexicana Pyruvate Kinase (LmPK). purified LmPK, Kinase-Glo ATP luminescence, 1 h. Potency, µM (doses to about 57.5 µM), for inactives: at the top dose activity change, negative = inhibition, most hits filed as inhibitors. AID 1721, 2009. Q27686. hit rate 0.37% among 290,000; note: potency is the fitted concentration of half-maximal effect; % is set by controls: 0 for no effect and ±100 for the full control effect
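Purified LmPK (0.1 nM) converted ADP (0.1 mM) to ATP with PEP (0.5 mM) in imidazole buffer pH 7.2 with KCl and MgCl2, 1 h at room temperature. ATP was read by Kinase-Glo luminescence; data normalized to uninhibited and no-enzyme controls.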
FBPA Giardia inh: qHTS Assay for Inhibitors of Fructose-1,6-bisphosphate Aldolase from Giardia Lamblia; A8B2U2; purified Giardia FBPA; Potency, µM (highest dose often 59.6 µM), for the others: top-dose activity, negative = inhibition, actives largely listed as inhibitors; hit rate 0.71% among 290,000; AID 2451, 2010; note: potency is the fitted concentration of half-maximal effect; % is set by controls: 0 for no effect and ±100 for the full control effect; nearly all actives have a fitted effect of over 55% in size
Target sequence (A8B2U2 whole entry, looked up): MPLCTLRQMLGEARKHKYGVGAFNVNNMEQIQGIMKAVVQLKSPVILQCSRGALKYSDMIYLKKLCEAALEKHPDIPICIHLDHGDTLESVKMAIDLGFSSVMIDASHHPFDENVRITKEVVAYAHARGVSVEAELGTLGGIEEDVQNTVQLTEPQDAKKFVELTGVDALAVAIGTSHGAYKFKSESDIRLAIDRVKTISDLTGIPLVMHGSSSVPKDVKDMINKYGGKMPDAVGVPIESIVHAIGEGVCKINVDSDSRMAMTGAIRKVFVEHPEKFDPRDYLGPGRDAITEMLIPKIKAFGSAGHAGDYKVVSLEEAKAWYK
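Giardia FBPA (40 nM reagent) was preincubated 10 min at RT with compound (up to 57.5 uM final), then substrate plus GAPDH/TPI/NAD/arsenate coupling system with diaphorase/resazurin was added; resorufin fluorescence (525/598 nm) was read after 20 min.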
Shiga toxin inh: A qHTS for Small Molecule Inhibitors of Shiga Toxin; Vero cells, Shiga toxin protein synthesis inhibition reporter; inhibition, % at 38.7 µM; hit rate 9.2% among 290,000; AID 2315, 2010; in the data active = inhibition mostly above about 28%, no sharp cut-off; inactive = mostly below about 43%; note: 0% is about no effect
TbPYK inhibitor: qHTS of Trypanosoma Brucei Inhibitors; TbPYK enzyme, Kinase-Glo Plus ATP luminescence, 45 min; hit rate 0.12% among 410,000; Potency, µM (highest dose often 76.8 µM), for the others: top-dose activity, negative = inhibition, hits mostly inhibitors; pyruvate kinase (Trypanosoma brucei), Q57TT1; note: potency is the fitted concentration of half-maximal effect; % is set by controls: 0 for no effect and ±100 for the full control effect; nearly all actives have a fitted effect of over 50% in size
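Luminescence from Kinase-Glo Plus, added after a 45-minute room-temperature reaction, served as the end-point read-out. The enzyme and substrate were preincubated with compound before ADP (130 uM final) initiated turnover. Concentration-effect curves came from normalized qHTS data.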
Starred values were filed as active, the others as inactive; ? = inconclusive; nt = not tested or not shown; [ ] = dose if it differs, or a comment. Many of the other results were omitted from the sample, so hits are more common in it than they were. Unless noted, calls come from the whole dose curve; as a rule, active = well fitted curve in the direction sought with a large enough effect; inconclusive = small, poorly fitted or top-dose-only effect, or another doubt; inactive = no such curve, though single readings can be large; an effect the other way counts as inactive or inconclusive.

SMILES	RE007 growth inh	Cycloheximide cs	LmPK inh	FBPA Giardia inh	Shiga toxin inh	TbPYK inhibitor
Cc1ccc(C)c(N2CCN(CCCNC(=O)c3ccc4nc(CCc5ccccc5)oc4c3)CC2)c1	nt	nt	nt	nt	nt	-3%
O=C1CC(c2ccccc2)Sc2nc3ccccc3n21 (configuration not stated)	-9%	41*	-16%	-1%	99*	-19%
O=C(O)CSc1cc(NS(=O)(=O)c2cccc([N+](=O)[O-])c2)c2ccccc2c1O	-14%	13*	14µM*	2.5µM*	11	?
CCOC(=O)C1CCN(C(=O)CSc2n[nH]c(-c3ccccc3Cl)n2)CC1	nt	nt	nt	nt	nt	6%
CC(C)c1nn2c(=O)cc(COC(=O)C3CCCCC3)nc2s1	nt	nt	nt	nt	nt	-5%
CCn1ncc(Cl)c1C(=O)Nc1ccc2c(c1)CCC2	nt	37*	-2%	-3%	134*	nt
COc1ccc(C(=O)c2cc3cccc(OC)c3o2)cc1	-13%	41*	?	-8%	98*	-5%
O=C(CN1C(=O)COc2ccc(S(=O)(=O)N3CCOCC3)cc21)N1CCN(c2cccc(C(F)(F)F)c2)CC1	nt	nt	nt	nt	nt	0%
CSc1nc(O)c(C(c2ccc(F)cc2)c2c(O)nc(SC)[nH]c2=O)c(=O)[nH]1	10%	nt	nt	nt	nt	-5%
COc1ccc(-n2nc(C(=O)NCCc3cccc(C)c3)c3c4ccccc4n(C)c3c2=O)cc1Cl	nt	nt	nt	nt	nt	6%
Cc1[nH]c2ccccc2c1/C=N/Nc1cccc(C(=O)O)c1	19%	61*	-3%	-17%	128*	-12%
O=C1CCN(CCc2ccccc2)CCN1[C@H](CSc1ccc(Br)cc1)c1ccccc1	3%	-2	2%	1%	-3	1%
COCCC(=O)N1CCCC(CCC(=O)NCc2ccc(F)c(F)c2)C1 (configuration not stated)	-16%	17*	1%	0%	79*	0%
CCC(=O)C1CCCN(C(=O)c2ccc3nc(-c4cccc(OC)c4)oc3c2)C1 (configuration not stated)	1%	45*	-7%	2%	69*	-1%
O=C(O)Cn1nc(N2CCN(c3ccccc3)CC2)ccc1=O	nt	nt	nt	nt	nt	-5%
CNC(=S)N1CCC(c2nc3ccccc3s2)CC1	?	28*	1%	12%	46	-5%
FC(F)(F)c1ccc(NCc2ccccn2)nc1	-4%	56*	-3%	0%	97*	3%
CNC(=S)N1N=C(c2ccc(C)cc2)CC1c1ccc(N(C)C)cc1 (configuration not stated)	23%	43*	4%	-30%	86	-6%
COc1cccc(C(=O)NC2=NC(c3ccccc3F)CC(=O)N2)c1 (configuration not stated)	nt	nt	nt	nt	nt	1%
COc1cc(/C=N/Nc2ccc(C(F)(F)F)cn2)cc(OC)c1O	-14%	7	0%	-6%	22	-2%
CC(OC(=O)CCc1nc2ccccc2c(=O)[nH]1)C(=O)c1ccc(C(C)(C)C)cc1 (configuration not stated)	-4%	22*	5%	0%	60*	-15%
Cc1ccc(NC(=O)C2CCN(c3nc4ccccc4[nH]3)CC2)cc1Cl	nt	nt	nt	nt	nt	3%[15.4 µM]
Cc1nnc(SCC(=O)Nc2nsc(-c3ccccc3)n2)s1	1%	15*	2%	-10%	30	1%
CC(C)n1cc(C(=O)N2CCCC(Nc3ccc(F)c(F)c3)C2)cn1 (configuration not stated)	44%	27*	-2%	-11%	14	-1%
COc1cc(-c2cc(OC)c3c(C)oc(C)c3c(=O)c2)ccc1OC(=O)c1cccc(C)c1	nt	nt	nt	nt	nt	-6%
SMILES	RE007 growth inh	Cycloheximide cs	LmPK inh	FBPA Giardia inh	Shiga toxin inh	TbPYK inhibitor
O=c1cc(CSc2n[nH]c(-c3ccncc3)n2)nc2sccn12	3%	1	0%	-8%	-16	-6%
CC1=CC(C)(C)Nc2ccc(OC(=O)CCN3C(=O)c4ccccc4C3=O)cc21	-5%	22*	2%	-9%	23	-4%
COc1ccc(OCC(O)CNC(=O)c2sccc2Cl)cc1 (configuration not stated)	-4%	20*	4%	2%	16	-3%
CCCCN(CC)C(=O)c1cc2c(=O)n3cccc(C)c3nc2s1	17%	12	1%	-2%	17	-15%
O=C(COC(=O)c1ccco1)NCc1ccccc1Cl	-3%	32*	-1%	0%	86*	?
CC(S(=O)(=O)c1ccccc1)S(=O)(=O)c1ccccc1	-15%	nt	nt	nt	nt	4%
CC1CCN(Cc2c(C(=O)N/N=C/c3ccc(OC(C)C)cc3)nnn2-c2nonc2N)CC1	4%	5	4%	2%	6	0%
Cc1noc(C)c1-c1nc(Nc2ccc(F)cc2)c2ccccc2n1	nt	nt	nt	-17%	nt	nt
O=C1/C(=C/c2cccs2)CCC/C1=C\c1cccs1	-5%	39*	-12%	nt	108*	-3%
Cc1cccc(N2C(=O)CC(Sc3ccccc3C(=O)O)C2=O)c1 (configuration not stated)	5.6µM*	-5	-3%	10%	-9	-3%
O=C(Cc1ccccc1)Nc1nnc(-c2cccs2)s1	15%	25*	2%	2%	40	-4%
COc1ccc(O)c(/C=N/c2nc3ccccc3n2C)c1	2%	1	-17%	-10%	-3	-3%
Oc1ccc(Nc2nc3ccccc3nc2Nc2ccc(O)cc2)cc1	-15%	14*	5%	?	40	-17%
Cc1ccc(NC(=O)C2CCCN(C(=O)c3cnn(-c4ccc(F)cc4)c3-n3cccc3)C2)c(Cl)c1 (configuration not stated)	nt	nt	nt	nt	nt	5%
CC(=O)c1cccc(NC(=O)CCn2nc(C)c(S(=O)(=O)N3CCCCC3)c2C)c1	nt	nt	nt	nt	nt	0%
CC12CCC(C(=O)Nc3ccc4c(c3)OCCO4)(OC1=O)C2(C)C (configuration not stated)	14%	47*	8%	-1%	94*	-18%
COc1ccc(NC(=O)NC2CCCCCCC2)c(OC)c1	2%	30*	-1%	nt	45*	3%
C=CC1=C(C(=O)O)N2C(=O)C(NC(=O)Cc3ccccc3)C2SC1 (configuration not stated)	9%	1	7%	16µM*	3	5%
O=C(Nc1ccccc1OC(=O)N1CCCCC1)N1CCCCC1	-3%	-1	-1%	2%	-8	6%
Cc1ccc(NC(=O)Cn2nc(N3CCN(c4ccccc4)CC3)ccc2=O)cc1F	nt	nt	nt	nt	nt	16%
CC(NC(=O)c1cc(COc2c(F)cccc2F)on1)c1cnn(-c2ccccc2)c1 (configuration not stated)	14%	25*	-2%	-6%	76*	-3%
COc1cc(/C=C/C(=O)OCC(=O)Nc2ccc(S(N)(=O)=O)cc2)ccc1O	10%	28*	-3%	-5%	-7	1%
Cc1ccc2cccc(NC(=O)c3cccc4c(Br)cccc34)c2n1	nt	nt	nt	nt	nt	3%
N/C(=N\OC(=O)c1cccc(Cl)c1)c1ccncc1	-15%	39*	-4%	1%	59*	4%

Compound activity (PubChem)
